Records with an inconclusive call do not appear. Activity calls are given as the source filed them. The calls were made as follows, unless noted: active = hit-call score of the fitted dose curve at least 0.9, where 1 is the maximum; inactive = score below 0.9.
Columns and labels:
[1] = read-out: Tumor necrosis factor (Homo sapiens) (UniProt P01375); assay: BSK_BT_xTNFa: BioMAP Diversity Plus: BT Assay for Tumor necrosis factor alpha (TNF-alpha) Biomarker Activity (AID 2284230); details: primary human B cells with PBMC
Outline: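 Endpoint derived in the positive direction versus DMSO vehicle. Cells: B cells together with PBMC, exposed 24 h before TNF-alpha in the medium was read on the Luminex xMAP platform.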

[2] = read-out: Vascular cell adhesion molecule 1 (VCAM1), VCAM1 (gene 7412); assay: BSK_MyoF_VCAM1: BioMAP Diversity Plus: MyoF Assay for Vascular cell adhesion molecule 1 (VCAM1) Biomarker Activity (AID 2284231); details: primary human lung fibroblasts
Outline: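 ELISA readout of VCAM-1 on human lung fibroblast cultures 24 hours after dosing, analyzed for signal gain relative to DMSO. Overt cytotoxicity was checked by sulforhodamine B total-protein staining in parallel cultures.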

[3] = read-out: Collagen I, COL1A1 (gene 1277); assay: BSK_MyoF_CollagenI: BioMAP Diversity Plus: MyoF Assay for Collagen I Biomarker Activity (AID 2284238); details: primary human lung fibroblasts
Outline: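 Collagen I levels measured by ELISA on human lung fibroblast cultures 24 h post-dosing, with curve fitting in the positive direction relative to DMSO; SRB staining of parallel wells marked cytotoxicity.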

[4] = read-out: Collagen III, COL3A1 (gene 1281); assay: BSK_MyoF_CollagenIII: BioMAP Diversity Plus: MyoF Assay for Collagen III Biomarker Activity (AID 2284239); details: primary human lung fibroblasts
Outline: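 Collagen III biomarker quantified by ELISA in human lung fibroblast cultures 24 h after dosing. Activity fitted in the positive direction against DMSO as baseline.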

[5] = read-out: Interleukin 17F (IL17F), IL17F (gene 112744); assay: BSK_BT_xIL17F: BioMAP Diversity Plus: BT Assay for Interleukin 17F (IL17F) Biomarker Activity (AID 2284243); details: primary human B cells with PBMC
Outline: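 Human B cells co-cultured with PBMC; secreted IL-17F quantified by LumineX xMAP 24 hours after chemical dosing. Activity fitted in the positive direction against DMSO negative control as baseline.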

[6] = read-out: Actin alpha 1 (ACTA1), ACTA1 (gene 58); assay: BSK_MyoF_ACTA1: BioMAP Diversity Plus: MyoF Assay for Actin alpha 1 (ACTA1) Biomarker Activity (AID 2284244); details: primary human lung fibroblasts
Outline: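 ELISA read-out of a-SMA in primary human lung fibroblast cultures, 24 h post-dosing. Activity scored in the positive direction versus DMSO baseline.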

[7] = read-out: Interleukin 2 (IL2), IL2 (gene 3558); assay: BSK_BT_xIL2: BioMAP Diversity Plus: BT Assay for Interleukin 2 (IL2) Biomarker Activity (AID 2284245); details: primary human B cells with PBMC
Outline: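 Readout: supernatant IL-2 via Luminex xMAP after 24 h chemical dosing of a B cell/PBMC primary human co-culture. DMSO serves as negative control and baseline; increases in signal were fitted.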

[8] = read-out: Basic fibroblast growth factor (bFGF), FGF2 (gene 2247); assay: BSK_MyoF_bFGF: BioMAP Diversity Plus: MyoF Assay for Basic fibroblast growth factor (bFGF) Biomarker Activity (AID 2284246); details: primary human lung fibroblasts
Outline: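 Primary human lung fibroblast culture, 24 h compound exposure; ELISA read-out of bFGF. Positive-direction fit vs DMSO baseline. Cytotoxicity: SRB stain (0.1% SRB, 10% TCA fixation, 560 nm) in parallel wells.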

[9] = read-out: Collagen IV, COL4A1 (gene 1282); assay: BSK_MyoF_CollagenIV: BioMAP Diversity Plus: MyoF Assay for Collagen IV Biomarker Activity (AID 2284247); details: primary human lung fibroblasts
Outline: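 ELISA read-out of Collagen IV in lung fibroblast cultures, 24 h post-dosing; gain of signal relative to DMSO vehicle baseline defines activity.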

[10] = read-out: Monokine induced gamma interferon (MIG), CXCL9 (gene 4283); assay: BSK_KF3CT_MIG: BioMAP Diversity Plus: KF3CT Assay for Monokine induced gamma interferon (MIG) Biomarker Activity (AID 2284248); details: primary human keratinocytes with fibroblasts
Outline: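 Parallel cultures were stained with SRB (560 nm) to check cytotoxicity. MIG was quantified by ELISA in a primary human skin keratinocyte/fibroblast co-culture 24 h post-dosing, with gain of signal fitted relative to DMSO.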

[11] = read-out: Collagen I, COL1A1 (gene 1277); assay: BSK_hDFCGF_CollagenI: BioMAP Diversity Plus: hDFCGF Assay for Collagen I Biomarker Activity (AID 2284250); details: primary human foreskin fibroblasts
Outline: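 ELISA read-out of Collagen I in human dermal foreskin fibroblast cultures, 24 h after dosing. Gain of signal versus DMSO vehicle defines activity.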

[12] = read-out: Interferon-inducible T-cell alpha chemoattractant (ITAC), CXCL11 (gene 6373); assay: BSK_hDFCGF_ITAC: BioMAP Diversity Plus: hDFCGF Assay for Interferon-inducible T-cell alpha chemoattractant (ITAC) Biomarker Activity (AID 2284251); details: primary human foreskin fibroblasts
Outline: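 I-TAC levels were read by ELISA on human dermal foreskin fibroblast primary cultures 24 h after dosing, analysed against DMSO in the positive direction. Cytotoxicity was assessed alongside by sulforhodamine B total-protein staining.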

[13] = read-out: Plasminogen activator inhibitor-1 (PAI1), SERPINE1 (gene 5054); assay: BSK_KF3CT_PAI1: BioMAP Diversity Plus: KF3CT Assay for Plasminogen activator inhibitor-1 (PAI1) Biomarker Activity (AID 2284252); details: primary human keratinocytes with fibroblasts
Outline: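 Keratinocyte + dermal fibroblast co-culture (human primary); 24 h post-dose; PAI-1 by ELISA; gain-of-signal fit vs DMSO control.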

[14] = UKN4_HCS_LUHMES_cell_viability: Viability Assessment in the University of Konstanz (UKN) Leist Lab Neurite Outgrowth Assay in human LUHMES cells (UKN4) (AID 2284232)
Outline: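 Day-2 differentiated LUHMES, 30000 cells/well, dosed ~30 min–2 h post-seeding; 24 h treatment incl. staining; Hoechst H-33342 + calcein-AM at 23.5 h; HCS imaging; DMSO-normalized, bidirectional fit.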

[15] = CCTE_Mundy_HCI_Cortical_NOG_NeuronCount: CCTE's Neurite Outgrowth Assay in rat cortical cells for Neuron Count, Mundy Lab (AID 2284236; active = hit-call score of the fitted dose curve at least 0.9, where 1 is the maximum;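 also: neurons counted by imaging betaIII-tubulin and Hoechst stained cortical cells; cells exposed to compound for about 48 hours before fixation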)
Outline: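 Read-out: neuron number by high-content imaging of betaIII-tubulin (Alexa Fluor-488) and Hoechst-labelled rat primary cortical cells.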

[16] = CCTE_Mundy_HCI_Cortical_NOG_BPCount: CCTE's Neurite Outgrowth Assay in rat cortical cells for Branch Point Count, Mundy Lab (AID 2284237)
Outline: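 Measured 50.33 h after dosing, this morphology endpoint uses rat primary cortical cultures labelled for betaIII-tubulin. Branch points are quantified by high-content imaging, with DMSO as negative control and baseline.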

[17] = CCTE_Mundy_HCI_hNP1_Casp3_7: CCTE's Caspase-Glo 3/7 Assay in human neuroprogenitor cells for Apoptosis, Mundy Lab (AID 2284240)
Outline: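 Apoptosis is scored by activated caspase-3/7 luminescence in WA09-derived neural progenitor cells, measured 26.5 h after chemical dosing. Values represent gain of signal relative to DMSO vehicle.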

[18] = CCTE_Mundy_HCI_hNP1_CellTiter: CCTE's Cell Titer-Glo 2 Assay in human neuroprogenitor cells for Viability, Mundy Lab (AID 2284241; active = hit-call score of the fitted dose curve at least 0.9, where 1 is the maximum)
Outline: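 Human neural progenitor cells (hNP1, WA09-derived) were plated on poly-L-ornithine/laminin and grown 40 to 44 hours at 37 °C, 5% CO2 before chemical addition. Twenty-four hours later, ATP was measured by CellTiter-Glo luminescence; loss of signal versus DMSO indicates reduced viability.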

Measured: AC50

Sequence of Tumor necrosis factor (Homo sapiens) (P01375 whole entry, looked up): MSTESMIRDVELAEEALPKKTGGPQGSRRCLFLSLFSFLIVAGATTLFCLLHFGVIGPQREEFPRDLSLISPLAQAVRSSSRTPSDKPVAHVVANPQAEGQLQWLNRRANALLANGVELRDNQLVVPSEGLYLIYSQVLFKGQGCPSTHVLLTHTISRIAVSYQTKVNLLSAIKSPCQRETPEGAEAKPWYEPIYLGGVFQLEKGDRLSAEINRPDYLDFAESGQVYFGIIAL

CCOC(=O)CC(=O)CCl
inactive: [2] | [3] | [4] | [6] | [8] | [9]
active: [1] 23.4 µM | [5] 12.4 µM | [7] 20 µM

Cc1cccc(OP(=O)(Oc2cccc(C)c2)Oc2cccc(C)c2)c1
inactive: [1] | [2] | [3] | [4] | [5] | [6] | [7] | [8]
active: [9] 0.0382 µM

Oc1ccc(Cc2ccc(O)cc2)cc1
inactive: [1] | [2] | [3] | [4] | [5] | [6] | [7] | [8] | [9]

O=C(Cc1ccccc1)OCCc1ccccc1
inactive: [10] | [11] | [12] | [13]

N#CCCC(Br)(C#N)CBr (stereo not given)
active: [1] 11.1 µM | [2] 13.9 µM | [3] 25.7 µM | [4] 24.8 µM | [5] 9.32 µM | [6] 12 µM | [7] 11 µM | [8] 25 µM | [9] 0.914 µM

CCCCOC(=O)COC(=O)c1ccccc1C(=O)OCCCC
inactive: [10] | [11] | [12] | [13]

CCOP(=S)(OCC)SCS(=O)(=O)C(C)(C)C
inactive: [1] | [2] | [3] | [4] | [5] | [6] | [7] | [8] | [9]

CC(C)=CC1C(C(=O)OCc2cccc(Oc3ccccc3)c2)C1(C)C (stereo not given)
active: [1] 20 µM | [5] 20 µM | [7] 20 µM
inactive: [2] | [3] | [4] | [6] | [8] | [9]

CCOC(=O)CCN(SN(C)C(=O)Oc1cccc2c1OC(C)(C)C2)C(C)C
active: [1] 36.7 µM | [2] 33.1 µM | [5] 30 µM | [6] 29.3 µM | [7] 36.3 µM
inactive: [3] | [4] | [8] | [9]

OCCCCO
inactive: [10] | [11] | [12] | [13]

O=[N+]([O-])c1ccc(Nc2ccccc2)cc1
inactive: [1] | [2] | [3] | [4] | [5] | [6] | [7] | [8] | [9]

CC(C)(C)c1cc([N+](=O)[O-])cc(C(C)(C)C)c1O
active: [1] 14.8 µM | [4] 0.0556 µM | [5] 13 µM | [7] 20 µM | [9] 0.396 µM
inactive: [2] | [3] | [6] | [8]

O=S(=O)(C(Cl)(Cl)Cl)C(Cl)(Cl)Cl
active: [1] 4.36 µM | [2] 3.12 µM | [3] 3.07 µM | [4] 4.1 µM | [5] 3.03 µM | [6] 2.64 µM | [7] 4.48 µM | [8] 3.71 µM | [9] 2.53 µM

c1ccc(-c2cccc(-c3ccccc3)c2)cc1
active: [2] 29.1 µM | [3] 26.4 µM | [4] 32.9 µM | [5] 22.6 µM | [6] 20 µM
inactive: [1] | [7] | [8] | [9]

Nc1c(Oc2ccccc2)cc(O)c2c1C(=O)c1ccccc1C2=O
inactive: [1] | [2] | [3] | [4] | [5] | [6] | [7] | [8]
active: [9] 2.54 µM

Cc1cc(C(F)(C(F)(F)F)C(F)(F)F)ccc1NC(=O)c1cccc(I)c1C(=O)NC(C)(C)CS(C)(=O)=O
inactive: [14] | [15] | [16] | [17] | [18]
